Measured values taken from PubChem BioAssay (NCI).
Compounds without any hit were thinned out: in the full panel of roughly 83,000, 20% have a hit.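 Note: values are percent growth. 100 is the growth of untreated cells, values between 100 and 0 indicate rising inhibition; between -100 and 0 indicates cell death.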 Unmarked numbers belong to inactive results. Activity calls are given as the source filed them. Rule for the calls: active = growth percent below 10; inactive = the rest.

Key:
Assay in all cases: NCI-60 one-dose screen, 48 h (100 = growth as untreated, 0 = no growth, -100 = all killed)
Details in all cases: 10 µM unless noted
DU-145 prostate = system: DU-145 prostate
K-562 leukemia = system: K-562 leukemia
MALME-3M melanoma = system: MALME-3M melanoma
MDA-MB-231 breast = system: MDA-MB-231 breast
RXF 393 renal = system: RXF 393 renal
SF-268 CNS = system: SF-268 CNS
SF-295 CNS = system: SF-295 CNS
SF-539 CNS = system: SF-539 CNS
UACC-257 melanoma = system: UACC-257 melanoma
M14 melanoma = system: M14 melanoma

| Structure (SMILES) | growth (DU-145 prostate) | growth (K-562 leukemia) | growth (MALME-3M melanoma) | growth (MDA-MB-231 breast) | growth (RXF 393 renal) | growth (SF-268 CNS) | growth (SF-295 CNS) | growth (SF-539 CNS) | growth (UACC-257 melanoma) | growth (M14 melanoma) |
| --- | --- | --- | --- | --- | --- | --- | --- | --- | --- | --- |
| c1ccc(Cn2cc3c(c2)-c2nc(Nc4ccccc4)ncc2CC3)cc1 | 83.2% [100 µM] | 108% [100 µM] | 83.5% [100 µM] | 65.2% [100 µM] | 48.6% [100 µM] | 76.9% [100 µM] | 57.6% [100 µM] | 64.3% [100 µM] | 98.2% [100 µM] | 92.9% [100 µM] |
| O=C1C(Nc2ccc(Br)cc2)=C(I)C(=O)c2ncccc21 | 20.5% | 5.98% (active) | -6.23% (active) | 6.88% (active) | 45.8% | 46.2% | 86.6% | 15.3% | 49.3% | 10.4% |
| CN(C)c1ccc(Cc2cc(-c3ccccc3)nn(C/C(=N/O)c3ccccc3)c2=O)cc1 | 91.8% | 29.5% | 66.2% | 54% | 61.4% | 55.8% | 45.5% | 84.3% | 62.8% | 57% |
| COc1ccc(-c2cc(-c3ccc(Nc4nc(Nc5ccc(Cl)cc5)nc(Nc5ccc(Cl)cc5)n4)cc3)no2)cc1 | 91.3% | 69.9% | 104% | 82.1% | -8.53% (active) | 72.9% | 73% | 86.1% | 105% | 86.7% |
| COc1cccc(/C=C2\CCc3ccccc3C2=O)c1 | 97.8% | 35.1% | 80.7% | 89.9% | 90.2% | 90.3% | 88.9% | 91.5% | 80.8% | 90% |
| CN1C(=O)N(C)C2C1NN=c1s/c(=C\c3ccccc3F)c(=O)n12 (stereo not given) | 15.9% | 9.52% (active) | 44.9% | 13.2% | -6.27% (active) | 65.5% | 14.6% | -23.8% (active) | 54.5% | 9.53% (active) |
| CCN1C(=O)N(CC)C2C1NN=c1s/c(=C\c3ccc([N+](=O)[O-])cc3)c(=O)n12 (stereo not given) | 19.9% | 9.56% (active) | 45.7% | 18.5% | 2.89% (active) | 71.5% | 13.2% | -7.87% (active) | 31.1% | 12% |
| CN1CCN(c2ccc(Nc3ncc4[nH]c(=O)n(Cc5ccccc5N)c4n3)cc2)CC1 | 103% | 69.8% | 83.9% | 83.8% | 83.8% | 72.8% | 98.2% | 80.9% | 112% | 95.9% |
| FC(F)(F)c1cc(N2CCCCC2)nc(NCCCNc2ccnc3cc(Cl)ccc23)n1 | 81.8% | 11.2% | 72.7% | 87.9% | 59.7% | 70.3% | 51.1% | 74.8% | 53.3% | 70.9% |
| CSc1nc(N)c2c(n1)NC(c1ccccc1)C1CCc3ccccc3C1=N2 (stereo not given) | 74.5% | 47.7% | 113% | 71.9% | 84.4% | 60.1% | 41.7% | 102% | 88.7% | 55.7% |
| CC1(C)CC[C@]2(CO)CC[C@]3(C)[C@H](CC[C@@H]4[C@@]5(C)CC[C@H](O)C(C)(C)[C@@H]5CC[C@]43C)[C@H]2[C@H]1O | 77.7% | 83.9% | 78.1% | 26.5% | 61.1% | 83.7% | 86.4% | 12.8% | 104% | 99.7% |
| O=c1ccc2c(ccc3ncccc32)o1 | 117% | 113% | 121% | 120% | 95% | 113% | 90.4% | 106% | 110% | 128% |
| C=CC(=O)Nc1ccc2ncnc(Nc3cccc(NS(=O)(=O)CCC)c3Cl)c2c1 | 37.8% | 67.2% | 7.81% (active) | 24.3% | 15.1% | 48% | 72.9% | 44.4% | 5.07% (active) | 19.6% |
| Cc1ccc(-c2nnc(SCc3nc(N)nc(Nc4ccccc4F)n3)n2-c2ccccc2)cc1 | 102% | 89.9% | 117% | 91.9% | 80.7% | 97.3% | 94.3% | 97% | 99.3% | 103% |
| Cc1ccc(Nc2cc(N)nc(N)n2)cc1 | 107% | 87.9% | 102% | 108% | 114% | 93.4% | 103% | 112% | 110% | 104% |
| CCN=c1sc2c(n1NC(=O)c1cc3ccc1CCc1ccc(cc1)CC3)C(=O)c1ccccc1C2=O | -91.4% (active) | -28.5% (active) | -87.4% (active) | -7.49% (active) | -87.2% (active) | -10.6% (active) | 31% | -94.4% (active) | -90.5% (active) | -93.5% (active) |
| CCOC(=O)/C(=C\c1ccccc1Cl)P(=O)(OCC)OCC | 36% | 28.6% | 71.2% | 71% | 42.8% | 63.2% | 96.7% | 48.2% | 61.9% | 56.6% |
| CC(C)=CC(=O)C1C(=O)c2ccccc2C1=O | 104% | 74.5% | 83.6% | 107% | 104% | 101% | 98.3% | 104% | 107% | 94% |
| Cc1ccccc1NC(=O)Cn1cc(CN2CCN(c3ccnc4cc(Cl)ccc34)CC2)nn1 | 105% | 70% | 109% | 83.1% | 102% | 92.6% | 100% | 97.8% | 109% | 101% |
| C=C(CNCCc1ccc(O)cc1)[C@@H]1CC[C@]2(CO)CC[C@]3(C)[C@H](CC[C@@H]4[C@@]5(C)CCC(N)C(C)(C)[C@@H]5CC[C@]43C)[C@@H]12 (stereo not given in full) | -68.6% (active) | -50.9% (active) | -86.2% (active) | -80.5% (active) | -90.9% (active) | -74.3% (active) | -82% (active) | -93.4% (active) | -77.3% (active) | -81.8% (active) |
| CCCCC#Cc1c(I)n(C2OC(CO[Si](C)(C)C(C)(C)C)C3OC(C)(C)OC32)c(=O)[nH]c1=O (stereo not given) | 74.1% | 36.3% | 60.6% | 79% | -56.4% (active) | 98.4% | 113% | 88.1% | 55.1% | 76% |
| CN(C)CCOc1nc2c3cc([N+](=O)[O-])ccc3nn2c2ccccc12 | 32.2% | 26.3% | 52.4% | 66.4% | 24.3% | 56.6% | 9.28% (active) | 51.6% | 78.9% | 47.3% |
| O=c1c(Cc2ccc(F)cc2)cc(-c2ccccc2)nn1C/C(=N/O)c1ccccc1 | 79.6% | 29.2% | 35.8% | 43.1% | 28.5% | 52.6% | 31.9% | 81.9% | 53.8% | 37.5% |
| CN1CCN(Cc2ccc(NC(=O)c3cncc(C#Cc4c(N)ncc5ccccc45)c3)cc2C(F)(F)F)CC1 | -95.6% (active) | -37% (active) | -84.8% (active) | -88.7% (active) | -97% (active) | -65.1% (active) | -59.9% (active) | -97% (active) | -72.2% (active) | -73.9% (active) |
